# PubChem BioAssay (NCATS)
# Inconclusive results are not listed. The source made the active and inactive calls. Calls come from the whole dose curve; as a rule, active = well fitted cell-killing curve with a large enough effect; inconclusive = small, poorly fitted or top-dose-only effect, or effect the other way; inactive = no such curve, though single readings can be large or run the other way.
# Test: Quantitative High-Throughput drug screen in 47 multiple myeloma cell lines against the NCATS MIPE library collection: OCIMY7_PLB cell viability assay (AID 1918987); note: nearly all actives have a fitted effect of over 65% in size
# Details: OCI-MY7 myeloma viability, CellTiter-Glo ATP, 48 h; viability (% of DMSO): at 45.8 µM (top of the series)
# Excerpt: PI: Beverly A. Mock Ph.D.
# Laboratory of Cancer Biology and Genetics,
# Center for Cancer Research, National Cancer Institute,
# National Institute of Health, Bethesda, Maryland
# Drug resistance and disease progression are common in multiple myeloma (MM) patients, underscoring the need for new therapeutic combinations. […] We hypothesized that effective combinations would reduce MYC expression and enhance p16 activity. […] These preclinical data identify potentially useful drug combinations for evaluation in drug-resistant MM and reveal potential mechanisms of combined drug sensitivity.
# Described herein is the primary MIPE qHTS used to cherrypick compounds. Validated compounds were then further tested for potential synergistic activiy.
# [1] Peat TJ, Gaikwad SM, Dubois W, Gyabaah-Kessie N, Zhang S, Gorjifard S, Phyo Z, Andres M, Hughitt VK, Simpson RM, Miller MA, Girvin AT, Taylor A, Williams D, D'Antonio N, Zhang Y, Rajagopalan A, Flietner E, Wilson K, Zhang X, Shinn P, Klumpp-Thomas C, McKnight C, Itkin Z, Chen L, Kazandijian D, Zhang J, Michalowski AM, Simmons JK, Keats J, Thomas CJ, Mock BA. Drug combinations identified by high-throughput screening promote cell cycle transition and upregulate Smad pathways in myeloma. Cancer Lett. 2023 Aug 1;568:216284. doi: 10.1016/j.canlet.2023.216284. Epub 2023 Jun 24. PMID: 37356470; PMCID: PMC10408729.
# SEQUENCE No. (e.g., 1, 2, 3, etc.); […] (e.g., Cells, Incubation, Reagent, etc.); VALUE and DESCRIPTION.
# 1; Cells; 5 uL; white, solid bottom 1536-well Greiner assay plate.
# 2; Compounds; 23 nL; Kalypsis pin tool (Wako USA) equipped with a 1536-well pin head to transfer to the assay plates.
# 3; Incubation; 48 hours; 37C incubation.
# 4; Reagent;5uL; CellTiter Glo (Promega).
# 5; Detector; 425V; Luminescence; Viewlux PerkinElmer.
# NOTES (numbers refer to Sequence numbers above)
# 1. The cell-based screening methods employed in this study were like those previously published. Briefly, the corresponding myeloma cell lines were screened in 1,536-well plates with 500 cells, 5-uL per well for inhibition of cell viability (assessed by measuring ATP levels with CellTiterGlo).
# 2. NCATS MIPE 4.0 library of approved and investigational drugs were added using the Kalypsis pin tool. Wells treated with DMSO only for 100% viability and media only for 0% viability were used as controls.
# 3. The assay plates were covered and incubated for 48 hours in a 37C, 5% CO2 incubator with controlled humidity.
# 4. After 48 hours, CellTilter-GloTM luminescent substrate mix (Promega) reagent was added to the assay plate and plates we incubated for 5 min at room temperature.
# 5. Signal was measured as median relative luminescence units on a ViewLux (PerkinElmer) multiplate reader.
# [1] Heske CM, Davis MI, Baumgart JT, Wilson K, Gormally MV, Chen L, Zhang X, Ceribelli M, Duveau DY, Guha R, Ferrer M, Arnaldez FI, Ji J, Tran HL, Zhang Y, Mendoza A, Helman LJ, Thomas CJ. Matrix Screen Identifies Synergistic Combination of PARP Inhibitors and Nicotinamide Phosphoribosyltransferase (NAMPT) Inhibitors in Ewing Sarcoma. Clin Cancer Res. 2017 Dec 1;23(23):7301-7311. doi: 10.1158/1078-0432.CCR-17-1121. Epub 2017 Sep 12. PMID: 28899971; PMCID: PMC6636827.
# Potency is the fitted concentration of half-maximal effect.
Structure (SMILES),Potency,viability (% of DMSO)
O=C(O)c1ccc(-c2c[nH]c3ncc(-c4ccccc4)cc23)cc1C1CCCC1,8.33 µM (active),
Nc1nc(F)nc2c1ncn2[C@@H]1O[C@H](COP(=O)(O)O)[C@@H](O)[C@H]1O,18.7 µM (active),
C[N+](C)(C)CC(=O)O,,126% (inactive)
COc1cc2nc(-c3ccc(N4CCN(C)CC4)cc3)nc(NCCN3CCOCC3)c2cc1OC,14.8 µM (active),
C=C1C(=O)[C@@]23C(CC[C@@H]1[C@H]2O)[C@@]12CO[C@]3(O)[C@@H](O)[C@@H]1C(C)(C)CC[C@@H]2O (stereo not given in full),0.296 µM (active),
CCc1ccc(OCc2ccccc2C(=O)Nc2ccc3nc(C)cc(N)c3c2)cc1,1.05 µM (active),
CCn1c(C(=O)N(C2CC2)C2CC2)cc2c3c(ncn3C)c(Nc3cc(C)n(C)n3)nc21,14.8 µM (active),
COC(=O)N[C@H](C(=O)N1CCC[C@@H]1c1ncc(-c2ccc(-c3ccc(-c4cnc([C@@H]5CCCN5C(=O)[C@@H](NC(=O)OC)C(C)C)[nH]4)cc3)cc2)[nH]1)C(C)C,18.7 µM (active),
Nc1ncnc2c1ncn2[C@@H]1O[C@H](CO)C[C@@H]1O,,156% (inactive)
NS(=O)(=O)c1cccc2c1C(=O)c1cccc(O)c1C2=O,0.118 µM (active),
CN1CCN(CCOc2cc(OC3CCOCC3)c3c(Nc4c(Cl)ccc5c4OCO5)ncnc3c2)CC1,18.7 µM (active),
CC(C)OC(=O)CCCC=CC[C@@H]1[C@H](C=C[C@@H](O)COc2cccc(C(F)(F)F)c2)[C@H](O)C[C@@H]1O,14.8 µM (active),
c1cc(-c2sc(-c3ccncc3)c(-c3ccncc3)c2-c2ccncc2)ccn1,5.26 µM (active),
O=c1c(-c2ccc(O)cc2)coc2cc(O)ccc12,,175% (inactive)
O=C1NC(=O)C(=Cc2ccc(-c3ccc(F)cc3)o2)S1,20.9 µM (active),
CC(C)(C)NC(=O)Nc1cccc(Nc2ncc(F)c(NC(C)(C)CO)n2)c1,2.35 µM (active),
CS(=O)(=O)N(Cc1ccco1)CC(O)Cn1c2ccccc2c2ccccc21 (stereo not given),13.2 µM (active),
CN(C[C@@H]1COCCO1)S(=O)(=O)Nc1ccc2ccc3ncc(-c4cnn(C)c4)cc3c(=O)c2c1,0.469 µM (active),
COc1ccc(-c2coc3cc(O)ccc3c2=O)cc1,,150% (inactive)
COc1ccc(Cc2nccc3cc(OC)c(OC)cc23)cc1OC,18.7 µM (active),

Structure (SMILES),Potency,viability (% of DMSO)
CN[C@@H](C)C(=O)N[C@H]1CN(C(=O)CC(C)C)CC[C@H]2CC[C@@H](C(=O)NC(c3ccccc3)c3ccccc3)N2C1=O,10.5 µM (active),
COc1cc(N2CCC(N3CCN(C)CC3)CC2)ccc1Nc1ncc(Cl)c(Nc2ccccc2S(=O)(=O)C(C)C)n1,0.264 µM (active),
Oc1ccc(C2=Cc3ccc(O)cc3OC2)cc1,1.32 µM (active),
CCOC1OC(=O)C[C@H]1NC(=O)[C@@H]1CCCN1C(=O)[C@@H](NC(=O)c1ccc(N)c(Cl)c1)C(C)(C)C (stereo not given in full),,164% (active)
COc1ccc(-c2coc3cc(O)cc(O)c3c2=O)cc1,,189% (inactive)
NS(=O)(=O)c1ccc(NC2=CC(=O)c3ccccc3C2=O)cc1,2.09 µM (active),
O=C(N[C@@H](c1ccccc1)[C@@H]1CCCCN1)c1cccc(C(F)(F)F)c1Cl,,144% (inactive)
CCCCCN(C)CCC(O)(P(=O)(O)O)P(=O)(O)O,,183% (inactive)
CC1(C)CCC(CN2CCN(c3ccc(C(=O)NS(=O)(=O)c4ccc(NCC5CCOCC5)c([N+](=O)[O-])c4)c(Oc4cnc5[nH]ccc5c4)c3)CC2)=C(c2ccc(Cl)cc2)C1,0.59 µM (active),
CC(C)(C)Cn1c(N)nc2ccc(-c3[nH]c(C(C)(C)C)nc3-c3ccc(F)cc3)nc21,18.7 µM (active),
Nc1ncnc2c1nc(Cl)n2[C@@H]1O[C@H](CO)[C@@H](O)[C@@H]1O,10.5 µM (active),
O=C(NCc1ccccc1)c1csc(Nc2ccncn2)n1,8.33 µM (active),
O=C(O)c1ccccc1C(=O)Nc1ccc(-c2ccccc2)cc1,,182% (inactive)
Clc1ccc(CCC(Cn2ccnc2)Sc2c(Cl)cccc2Cl)cc1 (stereo not given),13.2 µM (active),
CC(=O)O[C@]1(C(C)=O)CC[C@@H]2[C@@H]3C[C@H](C)C4=CC(=O)CC[C@]4(C)[C@H]3CC[C@@]21C,23.5 µM (active),
Cc1nc(N)sc1-c1ccnc(Nc2ccc(N3CCOCC3)cc2)n1,1.05 µM (active),
NC(=O)c1cnc(-c2ccc(C3(N)CCC3)cc2)c(-c2ccccc2)c1,1.87 µM (active),
CNC1CCC(N(Cc2cccc(-c3ccncc3)c2)C(=O)c2sc3c(F)ccc(F)c3c2Cl)CC1 (stereo not given),0.0662 µM (active),
COc1ccc(-n2c(C)c([N+](=O)[O-])c3ccc(O)cc32)cc1,14.8 µM (active),
COc1ccc2c3c1OC1C[C@@H](O)C=C[C@@]31CCN(C)C2 (stereo not given in full),4.18 µM (active),
